The text below walks through data of PubChem BioAssay AID720706 (Broad Institute, 2013).

About 5,500 (1.6%) of roughly 350,000 compounds were called active.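 The calls were made as follows: active = significant combined selectivity score with lowered wild-type GFP, culture density cut under 30%, mutant RFP and density less affected; inactive = any of these conditions unmet.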 The list comes from a sample in which actives are over-represented; it also holds similar structures and randomly drawn compounds.

The test can be described thus: reduced GFP signal of wild-type E. coli, primary screen, bacterial rRNA inhibitor project, GFP/RFP fluorescence, OD600, single point (AID 720706). The settings on record: E. coli WT GFP vs humanized-ribosome RFP mutants, 24 h; GFP signal change (wild-type ribosome): stronger effect = lower value, DMSO median 0, no signal -100; OD600 change: measured here: OD600 growth, DMSO median 0, no signal -100; RFP signal change: measured here: RFP humanized mutant strains, DMSO median 0, no signal -100, concentration not given here.
Regarding `COc1ccc(C(=O)NC(=S)NC2CCCCC2)cc1`, the GFP signal change (wild-type ribosome) is -49.8% (inactive), the OD600 change is -73.1% and the RFP signal change was -12.9%.
For `CCCN1C[C@H](C)[C@H](OC)CN(C)C(=O)c2cc(NC(=O)NC3CCCC3)ccc2OC[C@H]1C`, the GFP signal change (wild-type ribosome) was -0.637% (inactive), the OD600 change was 8.41% and the RFP signal change came to 2.12%.
The corresponding values for `COCC(=O)N1CC2(C1)CN(C(=O)COC)[C@@H](CO)c1c2c2ccc(OC)cc2n1C` are 4.63% (inactive), 7.89% and 0.659%.
Taken in the same sequence, the figures for `COc1ccccc1NS(=O)(=O)c1ccc(C(=O)N2CCN(c3ccccc3O)CC2)cc1` were -1.32% (inactive), -2.56% and -0.007%.
Taken in the same sequence, the figures for `CN1C(=O)c2cc(NC(=O)c3ccccc3)ccc2OC[C@H]2O[C@@H](CC(=O)O)CC[C@@H]21` were 2.79% (inactive), 3.92% and -0.251%.
For the compound `O=C(Nc1ccc(Cl)c(Cl)c1)c1ccccc1NC(=O)C1CC=CCC1C(=O)O` (stereo unspecified), the GFP signal change (wild-type ribosome) is -35.4% (inactive), the OD600 change is -49.6% and the RFP signal change is -4.13%.
Taken in the same sequence, the figures for `C=C1CCC(N(O)c2cc(C)on2)C(=C)CCC2C1CC2(C)C` (stereo unspecified) were -20.5% (active), -3.66% and 1.7%.
The corresponding values for `COc1ccc(NC(=O)N(C)C[C@@H]2OCCCC[C@H](C)Oc3ccc(NS(=O)(=O)c4cn(C)cn4)cc3C(=O)N([C@@H](C)CO)C[C@@H]2C)cc1` are -1.73% (inactive), -0.21% and 1.12%.
Turning to `O=C(NCC1CC1)[C@@H]1[C@@H](CO)[C@@H]2Cn3c(ccc(-c4ccncc4)c3=O)[C@H]1N2Cc1nccs1`, the GFP signal change (wild-type ribosome) was 2.96% (inactive), the OD600 change was 4.86% and the RFP signal change is -1.83%.
With `CNC[C@@H]1Oc2c(NC(=O)Nc3ccc(F)cc3)cccc2C(=O)N([C@@H](C)CO)C[C@@H]1C`, the GFP signal change (wild-type ribosome) is 0.51% (inactive), the OD600 change is 5.77% and the RFP signal change was -0.32%.
Taken in the same sequence, the figures for `CNS(=O)(=O)c1cccc(C(=O)OCC(=O)N2c3ccccc3NC(=O)C2(C)C)c1` were -0.594% (inactive), 2.51% and -1.67%.
Taken in the same sequence, the figures for `COc1cc(Cl)c(S(=O)(=O)N2CCN(Cc3ccc4c(c3)OCO4)CC2)cc1Cl` were -5.43% (inactive), -7.87% and -2.97%.
Taken in the same sequence, the figures for `CCOc1ccccc1Nc1ccc(C(=O)O)cc1[N+](=O)[O-]` were 1.23% (inactive), -10.5% and -0.853%.
As to `COc1ccc(C)cc1N(CC(=O)NC(C)c1ccccc1)S(C)(=O)=O` (stereo unspecified), the GFP signal change (wild-type ribosome) is 7.63% (inactive), the OD600 change was 6.56% and the RFP signal change is 4.34%.
Taken in the same sequence, the figures for `COC(=O)c1cccc(NC(=O)c2cccc(N3C(=O)CCC3=O)c2)c1` were 0.987% (inactive), 9.02% and 0.607%.
The corresponding values for `O=C(NCc1nnc(SCC(=O)N2CCC(Cc3ccccc3)CC2)o1)c1ccco1` are -22.9% (active), -18.5% and -1.19%.
The corresponding values for `C[C@H]1CN([C@@H](C)CO)C(=O)c2cc(NC(=O)Nc3ccc4c(c3)OCO4)ccc2O[C@H]1CN(C)S(=O)(=O)c1ccc(F)cc1` are -3.35% (inactive), -0.035% and 3.46%.
As for `Cc1ccc(OCCCC(=O)NC(C)c2ccccc2)c(C)c1` (stereo unspecified), the GFP signal change (wild-type ribosome) was -20.1% (active), the OD600 change is -9.71% and the RFP signal change was determined as 4.93%.
With `COCC(=O)Nc1ccc2c(c1)C(=O)N(C)C[C@H](OC)[C@@H](C)CN(CCc1ccccc1)[C@@H](C)CO2`, the GFP signal change (wild-type ribosome) was -2.84% (inactive), the OD600 change came to -4.45% and the RFP signal change was -1.3%.
Taken in the same sequence, the figures for `Cc1ccccc1-c1cnc2c(c1)C(=O)N([C@H](C)CO)C[C@H](C)[C@@H](CN(C)C(=O)c1ccccc1)O2` were -6.69% (inactive), 1.45% and 1.42%.
Regarding `CCC(=O)N1[C@@H](CO)[C@H](c2ccc(-c3cccc(F)c3)cc2)[C@@H]1CNC(C)=O`, the GFP signal change (wild-type ribosome) was -3.61% (inactive), the OD600 change was 3.25% and the RFP signal change was 2.12%.
As to `O=C(C[C@H]1C[C@H]2c3cc(NC(=O)C4CCOCC4)ccc3O[C@H]2[C@@H](CO)O1)NCCN1CCCCC1`, the GFP signal change (wild-type ribosome) was 5.5% (inactive), the OD600 change is 7.29% and the RFP signal change is 1.6%.
The corresponding values for `CO[C@H]1CN(C)C(=O)c2cc(NC(=O)C3CCCC3)ccc2OC[C@@H](C)N(C(=O)CC2CC2)C[C@@H]1C` are -2.32% (inactive), -1.4% and -2.08%.
Taken in the same sequence, the figures for `O=C(C[C@H]1C=C[C@H](NC(=O)CC2CC2)[C@@H](CO)O1)NCc1ccccc1` were -2.86% (inactive), -1.4% and 0.749%.
Taken in the same sequence, the figures for `CCCN(CC1CC1)C(=S)NC(=O)c1ccccc1Br` were -22.1% (active), -12% and -8.89%.
`Cc1nc2ccc(NC(=O)C3CCCCC3)cc2s1`: the GFP signal change (wild-type ribosome) was -1.32% (inactive), the OD600 change turned out to be -0.83% and the RFP signal change worked out at -0.607%.
The corresponding values for `CCC(C)(C)NC(=O)/C=C/c1cc(OC)c(OC)c(S(=O)(=O)N2CCc3ccccc32)c1` are 25% (inactive), 13.4% and -10.2%.
The corresponding values for `O=C(NCC[C@H]1CC[C@H](NC(=O)C2CC2)[C@@H](CO)O1)c1cc(Cl)cc(Cl)c1` are -1.63% (inactive), -6.47% and -0.371%.
The corresponding values for `CCC(=O)Nc1ccc2c(c1)OC[C@@H](C)N(CC1CC1)C[C@H](C)[C@H](OC)CN(C)C2=O` are 1.22% (inactive), -0.6% and -0.045%.
Consider `Cc1cccc(N=Nc2c(O)[nH]c3ccc(F)cc23)c1`, for which the GFP signal change (wild-type ribosome) was -28.8% (active), the OD600 change is 13.6% and the RFP signal change was 8.49%.
The corresponding values for `COc1ccc(NS(=O)(=O)c2cccc(C(=O)NCCc3ccc(S(N)(=O)=O)cc3)c2)cc1` are -0.729% (inactive), -4.13% and 2.24%.
The corresponding values for `O=C(NC(=S)Nc1ccc(Cl)cc1Cl)C1CC1` are -7.95% (inactive), -11.5% and 2.17%.
